Records with an inconclusive call do not appear. Where a call stands in place of a potency, no number is given. Calls of active or inactive are those of the source. Calls come from the whole dose curve; as a rule, active = well fitted cell-killing curve with a large enough effect; inconclusive = small, poorly fitted or top-dose-only effect, or effect the other way; inactive = no such curve, though single readings can be large or run the other way.

Drawing on PubChem BioAssay (NCATS), this text covers Potency for 16 molecules.

The test is described as follows: qHTS assay to identify small molecule inhibitors of chordoma cells - UCH-1 (AID 1259355). Note: nearly all actives have a fitted effect of over 55% in size. To be noted: UCH-1 chordoma viability, CellTiter-Glo, 48 h, combination, with auranofin plus four topoisomerase inhibitors; series mostly up to 46.1 µM. Summed up:
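Seed 800 cells per well; incubate overnight at 37 C, 5% CO2. Add test compounds (15 concentrations), then the auranofin–topoisomerase-agent combination. Incubate 48hr, add CellTiter-Glo, wait 30min, read luminescence.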
In general terms: qHTS replaces the single test concentration by a dilution series.
With `C=C1C(=C/C=C2\CCC[C@]3(C)[C@@H]([C@H](C)/C=C/[C@@H](O)C4CC4)CC[C@@H]23)C[C@@H](O)C[C@@H]1O`, the Potency result was “inactive”.
Regarding `CCOC(=O)n1ccn(C)c1=S`, the Potency entry is “inactive”.
Then `N[C@@H](Cc1cnc[nH]1)C(=O)O`, with “inactive”; and `O=S1(=O)c2cccc3cccc(c23)N1CCCN1CCN(c2ccc(F)cc2)CC1`, with “inactive”; and `CCCCOc1ccc(OCCCN2CCOCC2)cc1`, with “inactive”.
For the molecule `CN1CCC(=C2c3ccccc3Sc3ccccc32)CC1`, the Potency result was “inactive”.
For the molecule `CN(C/C=C/c1ccccc1)Cc1cccc2ccccc12`, the Potency result is “inactive”.
Under `NC(=O)CC[C@@H]1NC(=O)[C@H](Cc2ccccc2)NC(=O)[C@H](Cc2ccc(O)cc2)NC(=O)CCSSC[C@@H](C(=O)N2CCC[C@H]2C(=O)N[C@@H](CCCN=C(N)N)C(=O)NCC(N)=O)NC(=O)[C@H](CC(N)=O)NC1=O` stands “inactive”; under `CC(C)C[C@H]1C(=O)N2CCC[C@H]2[C@]2(O)O[C@](NC(=O)[C@@H]3C=C4c5cccc6[nH]c(Br)c(c56)C[C@H]4N(C)C3)(C(C)C)C(=O)N12`, “inactive”; under `O=C(COc1ccc(Cl)cc1)N1CCN(Cc2ccc3c(c2)OCO3)CC1`, “inactive”.
Take `CCCCCCC[N+](CC)(CC)CCCCc1ccc(Cl)cc1`: the Potency result is “inactive”.
For `C[C@]12CCC(=O)C=C1[C@@H]1C[C@@H]1[C@H]1[C@@H]3[C@@H]4C[C@@H]4[C@@]4(CCC(=O)O4)[C@@]3(C)CC[C@@H]12`, the Potency entry is “inactive”.
As for `C[C@@H]1CN(CCCn2c3ccccc3c3ccccc32)C[C@H](C)N1`, the Potency entry was “inactive”.
Take `O=C(O)c1cc2cc(Cc3cccnc3)ccc2o1`: the Potency entry is “inactive”.
On to `CCCSS/C(CCO)=C(\C)N(C=O)Cc1cnc(C)nc1N`, for which the Potency entry was “inactive”.
On to `NCCc1ccn[nH]1`, for which the Potency entry is “inactive”.
